Source: PubChem BioAssay (NCATS)
Records with an inconclusive call do not appear. Where a call stands in place of a potency, no number is given. The source made the active and inactive calls. Calls come from the whole dose curve; as a rule, active = well fitted inhibition curve with a large enough effect; inconclusive = small, poorly fitted or top-dose-only effect; inactive = no such curve, though single readings can be large or run the other way.

The compounds below were run on Zika virus NS2B-NS3 protease (unlinked complex) (assay: Primary screen GU Rhodamine qHTS for Zika virus inhibitors: Unlinked NS2B-NS3 protease assay (AID 1347159; note: nearly all actives have a fitted effect of over 60% in size)). Details: Recombinant ZIKV NS2B-NS3 protease, Rhodamine110 substrate fluorescence; series mostly up to 107 µM.
Method in brief: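 A qHTS format was used, with compound concentrations ranging up to 114 microM. Each compound was preincubated with 25 nM NS2B-NS3 protease, and the substrate was then added at 1.5 microM. Curves were fitted with a 4-parameter Hill model.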

SMILES | Potency
COc1cc(CO)cc(OC)c1O[C@@H]1O[C@H](CO)[C@@H](O)[C@H](O)[C@H]1O | inactive
NC(=O)c1ccc(F)c2c1C[C@@H](N(C1CCC1)C1CCC1)CO2 | inactive
CCCNCCOc1ccc(NC(=O)c2c[nH]c3c2C(=O)CCC3)cc1F | inactive
CCCO[C@@H]1O[C@H](CO)[C@@H](O)[C@H](O)[C@H]1O[C@@H]1OC[C@@H](O)[C@H](O)[C@H]1O | inactive
CCOC(=O)C(CCc1ccccc1)NC1CCCN2CCCC(C(=O)O)N2C1=O (centres undefined) | inactive
O=C(NCC(=O)N1CCCC1)Nc1ccc2ccccc2c1 | inactive
O=C(C[C@@H]1C(C(=O)O)=CO[C@@H](O[C@@H]2O[C@H](CO)[C@@H](O)[C@H](O)[C@H]2O)/C1=C\CO)OCCc1ccc(O)c(O)c1 | inactive
C[C@]1(OC(=O)/C=C\c2ccc(O)cc2)C[C@@H](O)[C@]2(O)C=CO[C@@H](O[C@@H]3O[C@H](CO)[C@@H](O)[C@H](O)[C@H]3O)C12 (some centres undefined) | inactive
C/C=C/C=C/C=C/C(=O)N(C)C(C(=O)NC(C)C(=O)N1CCCC1C(N)=O)C(C)C (centres undefined) | inactive
N#Cc1ccc(C2CCCc3cncn32)cc1 (centres undefined) | inactive
COC(=O)[C@]1(C)CCC[C@@]2(C)[C@@H]3CC[C@@H]4C[C@@]3(CC[C@@H]21)C[C@H]4C(=O)O | inactive
FC(F)(F)Oc1ccc(-c2ccc3nnc(C(F)(F)F)n3c2)cc1 | inactive
CC/C=C/C(O)C(O)C1=C(C)C(=O)C2(O1)C(=O)NC(OC)(C(=O)c1ccccc1)C2O (centres undefined) | inactive
C[C@H]1[C@H](C)CC[C@]2(C(=O)O)CC[C@]3(C(=O)O)C(=CCC4[C@@]5(C)CC[C@H](O[C@@H]6O[C@@H](C)[C@H](O)[C@@H](O)[C@H]6O)C(C)(C)C5CC[C@]43C)[C@H]12 (some centres undefined) | inactive
